About 3,300 (1.1%) of roughly 310,000 compounds were called active. The sample holds actives, similar compounds and a random draw of the others, so the mix is not that of the screen.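 How the source made its calls: active means B-score under library mean minus 3 SD, initial fluorescence not abnormally high, positive integrated signal ratio; inactive means the rest.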

The target in this test is Short transient receptor potential channel 6 (Mus musculus) (UniProt Q61143). In words: mouse TRPC6 channel inhibitors, primary screen, cell-based, HEK293, membrane potential dye (AID 2553).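 On B-score: B-score derived from integrated fluorescence ratio over the kinetic read; more negative B-score means stronger inhibition of depolarization.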 The note with it: ACh-evoked depolarization, at 10 µM; hits give low values.
Chain of Short transient receptor potential channel 6 (Mus musculus) (Q61143 whole entry, looked up): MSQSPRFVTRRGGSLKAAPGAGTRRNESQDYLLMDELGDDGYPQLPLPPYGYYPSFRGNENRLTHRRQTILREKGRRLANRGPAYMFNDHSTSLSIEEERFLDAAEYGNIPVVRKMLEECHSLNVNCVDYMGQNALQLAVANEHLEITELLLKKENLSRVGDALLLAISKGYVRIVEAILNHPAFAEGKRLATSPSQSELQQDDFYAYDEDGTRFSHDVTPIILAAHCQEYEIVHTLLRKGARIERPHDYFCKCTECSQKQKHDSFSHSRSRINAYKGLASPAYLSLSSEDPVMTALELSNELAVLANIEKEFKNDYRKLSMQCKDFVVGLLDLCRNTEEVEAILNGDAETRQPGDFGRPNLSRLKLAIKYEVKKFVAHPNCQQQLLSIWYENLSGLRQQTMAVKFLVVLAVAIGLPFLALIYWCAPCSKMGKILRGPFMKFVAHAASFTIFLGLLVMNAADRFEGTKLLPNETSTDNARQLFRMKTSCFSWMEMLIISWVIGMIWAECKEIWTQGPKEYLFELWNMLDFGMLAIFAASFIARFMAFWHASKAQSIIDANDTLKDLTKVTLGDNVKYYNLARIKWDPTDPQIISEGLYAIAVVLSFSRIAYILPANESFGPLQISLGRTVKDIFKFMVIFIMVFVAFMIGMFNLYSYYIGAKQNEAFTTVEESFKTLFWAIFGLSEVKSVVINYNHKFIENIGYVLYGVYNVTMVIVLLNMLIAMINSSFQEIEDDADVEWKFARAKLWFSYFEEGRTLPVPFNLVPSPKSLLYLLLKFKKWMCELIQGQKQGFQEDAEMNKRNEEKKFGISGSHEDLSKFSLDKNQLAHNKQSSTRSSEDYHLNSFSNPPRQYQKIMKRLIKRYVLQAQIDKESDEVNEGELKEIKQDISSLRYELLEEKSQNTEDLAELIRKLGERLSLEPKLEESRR
With `Cc1nc(/N=C(\N)NC(=O)NC2CCCCC2)nc2ccccc12`, the B-score entry is “inactive”.
For `Cc1ccc2nc3c(cc(C(=O)NCCc4ccccc4)c(=N)n3CC3CCCO3)c(=O)n2c1` (configuration not stated) the value was “inactive”; for `CCN1CCN(c2ccc([N+](=O)[O-])cc2C(=O)c2ccc(Cl)cc2)CC1`, -6.09 (active); for `CCN(C(=O)Cc1c(C(=O)O)n(CC)c2ccccc12)c1ccccc1C`, “inactive”.
With `CCCC(=O)Nc1ccc(Cl)c(NC(=O)c2ccc(Br)o2)c1`, the B-score result is “inactive”.
For `COc1cc(C2C(C(=O)c3cccs3)=C(O)C(=O)N2CCN2CCOCC2)ccc1OCCC(C)C` (configuration not stated) the value was “inactive”.
For `COCC(=O)Nc1cc(C(=O)OC)cc(C(=O)OC)c1` the value was “inactive”; for `COc1ccc(Br)cc1/C=N/Nc1ccc(Cl)c(C(=O)O)c1`, “inactive”; for `CC1CC(C)CN(C/C=C/c2ccccc2[N+](=O)[O-])C1` (configuration not stated), -10.9 (active).
For `O=[N+]([O-])c1ccccc1/C=C/CN1CCC(O)CC1` the value was “inactive”.
`O=C(c1ccc(CS(=O)(=O)c2ccccc2)o1)N1CCN(c2ccccc2)CC1`: the B-score result is “inactive”.
To `CCOc1ccccc1N1CCN(C(=O)c2ccc3[nH]c(C)c(C)c3c2)CC1` belongs “inactive”; to `CCCc1cc(=S)n2c([nH]c3ccccc32)c1C#N`, -12.9 (active).
To `COc1cccc(NC(=O)Nc2nnc(N3CCCCC3C)s2)c1` (configuration not stated) belongs “inactive”; to `Cc1c(-c2ccccc2)n[nH]c1C(=O)N=Nc1c(O)[nH]c2ccccc12`, “inactive”; to `Cc1ccccc1OCC(=O)N(Cc1cccc(F)c1)C1CCS(=O)(=O)C1` (configuration not stated), “inactive”.
To `CC(C)(C)n1nnnc1C(c1ccc(Cl)cc1)N1CCSCC1` (configuration not stated) belongs “inactive”; to `CN1CCN(c2nc(Nc3ccc(O)cc3)nc3ccccc23)CC1`, -11.6 (active).
For the compound `C[C@H](NC(=O)OC(C)(C)C)c1nnc(SCC(=O)Nc2ccc(Br)cc2)o1`, the B-score was -6.61 (active).
To `COCC1CCN(C(=O)C2CCC(=O)N(Cc3cccc(C(F)(F)F)c3)C2)CC1` (configuration not stated) belongs “inactive”; to `COc1ccc(CCN2C(=O)CC(N3CCC(C(N)=O)CC3)C2=O)cc1OC` (configuration not stated), “inactive”.
To `CCOc1ccc(C(=O)N(Cc2ccc(N(C)C)cc2)C2CCS(=O)(=O)C2)cc1` (configuration not stated) belongs “inactive”; to `CC(Nc1nc(N2CCCC2)nc2ccccc12)c1ccccc1` (configuration not stated), -6.87 (active).
For `COc1ccc(C)cc1S(=O)(=O)Nc1cc2c3c(c1)CCC(=O)N3CCC2` the value was “inactive”.
Consider `Cc1cc(OCc2ccc(C(=O)Nc3ccc(C(=O)O)cc3)o2)ccc1Cl`, for which the B-score result is “inactive”.
To `Cc1ccc2c(c1)C1CN(C)CCC1N2C(=S)Nc1ccc(Cl)cc1Cl` (configuration not stated) belongs -5.46 (active); to `OCCN1CCN(c2nnc(-c3ccccc3)c3ccccc23)CC1`, “inactive”.
To `O=C1CN(C(=O)c2ccccc2F)C(c2ccc(F)cc2)c2cc(F)ccc2N1` (configuration not stated) belongs -5.3 (active); to `c1ccc(-n2nnnc2-c2cccnc2)cc1`, “inactive”.
To `CN(CC(=O)Nc1ccc(N2CCOCC2)cc1)CC(=O)Nc1ccccc1[N+](=O)[O-]` belongs “inactive”.
Consider `Cn1c(=O)cc(OCCCC(=O)N2CCN(Cc3ccc4c(c3)OCO4)CC2)c2ccccc21`, for which the B-score entry was “inactive”.
Take `Cc1nc(C(=O)Nc2ccc(Cl)cc2)sc1C1(C)CC(c2ccccc2)=NO1` (configuration not stated): the B-score entry is “inactive”.
For `Nc1c(N(CCO)C(=O)C2CCCCC2)c(=O)[nH]c(=O)n1Cc1ccccc1` the value was “inactive”; for `O=C(CN1CCCCCC1)NCCN1C(=O)S/C(=C\c2ccccc2Cl)C1=O`, -5 (active).
To `CC(Nc1nc(N2CCN(CCO)CC2)nc2ccccc12)c1ccccc1` (configuration not stated) belongs “inactive”; to `CCc1nc(NCCO)c(C#N)c2c1CCCC2`, “inactive”; to `Cc1ccc(SCC(=O)NNC(=O)c2ccc(S(C)(=O)=O)cc2)cc1`, “inactive”.
For `CCN(CC)c1ccc2cc(C(N)=O)/c(=N\NC(=O)c3ccncc3)oc2c1` the value was -7.68 (active); for `Cn1cnnc1Sc1ccc(CN2CCN(C3CCCC3)C(CCO)C2)o1` (configuration not stated), “inactive”; for `Cc1cc2oc(=O)cc(CN3CCN(Cc4ccccc4)CC3)c2cc1C`, “inactive”.
With `O=C(CN1CCN(C(=O)C2CCCO2)CC1)Nc1c(Cl)cccc1Cl` (configuration not stated), the B-score entry is “inactive”.
To `COc1ccc(C(=O)N/N=c2\oc3ccccc3cc2C(N)=O)cc1` belongs “inactive”.
To `CCN(C(=O)COC(=O)c1ccc(COc2ccc3c(C)cc(=O)oc3c2)cc1)C1CCS(=O)(=O)C1` (configuration not stated) belongs “inactive”.
To `Cc1ccc(-c2nc(CSCC(=O)NC3CCN(Cc4ccccc4)CC3)c(C)o2)cc1` belongs “inactive”.
For the compound `O=S(=O)(c1ccc(F)cc1)N1CCN=C1SCc1cccc(F)c1`, the B-score result was “inactive”.
As to `C=CCNC(=O)c1ccccc1NC(=O)c1ccc(Cl)c(S(=O)(=O)Nc2cccc(C)c2C)c1`, the B-score entry was “inactive”.
To `O=S(=O)(NCc1ccc(Cl)cc1Cl)c1cccs1` belongs “inactive”; to `COC(=O)Cn1c2ccc(C)cc2c2nc(C)sc21`, “inactive”; to `Cc1cc(Nc2ccc(C(=O)N3CCCCC3)cc2)c2cccc(C)c2n1`, “inactive”.
On to `Cc1cc(OCCCC(=O)NCCN2C(=O)S/C(=C\c3cccnc3)C2=O)ccc1Cl`, for which the B-score entry was “inactive”.
In the case of `Cc1ccc(C(=O)Nc2sc(Cc3ccc4c(c3)OCO4)c(C)c2C(N)=O)cc1`, the B-score entry was “inactive”.
For `CCOc1cc(-c2conc2N)cc(OCC)c1OCC`, the B-score entry was “inactive”.
For `O=S(=O)(c1cccc(Cn2nnc(-c3ccc(F)cc3)n2)c1)N1CCOCC1` the value was -5.77 (active); for `COC(=O)C1=C(C)N(C)C(=S)NC1c1cc(OC)ccc1OC` (configuration not stated), “inactive”.
For `NNC(=O)C1CCCn2c1nc1sc3c(c1c2=O)CCCC3` (configuration not stated) the value was “inactive”; for `COc1ccc(S(=O)(=O)NNC(=O)Nc2ccc(C)cc2)c(OC)c1`, “inactive”.
For `Cc1ccc2c(c1)C1CN(C)CCC1N2C(=S)Nc1ccc(OC(F)F)cc1` (configuration not stated) the value was “inactive”; for `CCOC(=O)N1CCC(O)(c2cc(C)c(C)cc2C)CC1`, -9.52 (active); for `COCC(C)NCc1cc(Br)ccc1OC` (configuration not stated), “inactive”.
In the case of `CC1(C)Cc2c(sc3nc4n(c(=N)c23)CCCCC4)CO1`, the B-score result is “inactive”.
For `O=C(Cn1cc(-c2nnnn2-c2ccc(Cl)cc2)c(=O)c2ccccc21)c1ccccc1` the value was “inactive”; for `c1ccc(C2c3[nH]c4ccccc4c3CCN2Cc2cccn2-c2cccnc2)nc1` (configuration not stated), -6.75 (active).
For `COc1ccccc1N(CC(=O)N/N=C(\C)c1ccccc1O)S(=O)(=O)c1ccc(C)cc1` the value was “inactive”; for `O=C(Nc1cccc(Cl)c1)c1cc([N+](=O)[O-])ccc1N1CCN(CCO)CC1`, “inactive”; for `CC1CC(C)CN(CCOc2cccc3ccccc23)C1` (configuration not stated), “inactive”.
To `O=[N+]([O-])c1ccccc1Nc1ccc(O)cc1` belongs -5.49 (active).
On to `O=S(=O)(Nc1nccs1)c1ccc2c(c1)OCCO2`, for which the B-score result was “inactive”.
To `CCOc1ccc(/C(O)=C2/C(=O)C(=O)N(Cc3cccnc3)C2c2ccc(N(C)C)cc2)c(C)c1` (configuration not stated) belongs -6.27 (active).
For `CCOC(=O)N1CCN(C(=O)COc2ccc(Cl)cc2C)CC1` the value was “inactive”.
For `COC(=O)c1cc(-c2cccs2)nc2ccccc12`, the B-score entry was “inactive”.
To `CCOCCCNc1nc(-c2ccccc2)nc2ccccc12` belongs “inactive”; to `COc1ccc(Br)cc1/C=N/n1c(C)nnc1C`, -5.36 (active).
For `CCOC(=O)CCc1c(C)c(C#N)c2[nH]c3ccccc3n2c1=O` the value was “inactive”; for `CCCc1cc(=O)oc2c(C)c(OCC(=O)N3CCC(C(=O)O)CC3)ccc12`, “inactive”; for `O=C(COc1ccccc1)Nc1ccc(F)cc1`, “inactive”.
Take `CC(C)(C)c1cc(CN2CCN(CCC#N)CC2)cc(C(C)(C)C)c1O`: the B-score entry was “inactive”.
To `Oc1c(Cl)cc(Cl)c(Cl)c1Cc1c(O)c(Cl)cc(Cl)c1Cl` belongs -7.71 (active); to `COc1ccc(-c2cc(C3CCN(c4ncccc4[N+](=O)[O-])CC3)[nH]n2)cc1`, “inactive”.
For `CC1CCN(c2ccc([N+](=O)[O-])c(SCCO)c2)CC1` the value was “inactive”; for `O=C(COC(=O)CC1CC2CCC1C2)NC(=O)NC1CCCC1` (configuration not stated), “inactive”; for `Oc1ccccc1-c1cc(-c2ccc(Cl)cc2)n[nH]1`, “inactive”.
To `COc1cc([N+](=O)[O-])cc([N+](=O)[O-])c1NC(=O)N1CCOCC1` belongs “inactive”.
`CCc1c(O)nc(SCC(=O)Nc2ccccc2)n(C(C)CC)c1=O` (configuration not stated): the B-score entry was “inactive”.
Regarding `CCCCc1nc(NCc2ccccc2)c(C#N)c2c1CCCC2`, the B-score result was “inactive”.
For `CCOC(=O)CNC(=O)N1c2ccccc2Sc2ccccc21` the value was “inactive”; for `COc1cc(NC(=O)C2CC(c3ccccc3O)=NO2)c(OC)cc1Cl` (configuration not stated), “inactive”.
On to `CCOC(=O)N1CCN(C(=O)COc2ccc3oc4c(c3c2)CCCC4)CC1`, for which the B-score was -5.45 (active).
To `CCCCCOC(=O)c1ccc(N2C(=O)C3C4C=CC(C4)C3C2=O)cc1` (configuration not stated) belongs “inactive”; to `O=C(O)CCCCCNc1ncnc2ccc(Br)cc12`, “inactive”; to `O=C(NCc1ccccc1Cl)C(=O)NCC1CCCN1S(=O)(=O)c1cccs1` (configuration not stated), “inactive”.
To `COc1ccc(CC(=O)N[C@@H](CCSC)c2nc3ccccc3[nH]2)cc1` belongs “inactive”.
As to `C=CC1=C(C(=O)O)N2C(=O)[C@@H](NC(=O)/C(=N/OCC(=O)O)c3csc(N)n3)[C@H]2SC1`, the B-score result was “inactive”.
For `Cc1nn(-c2ccc([N+](=O)[O-])cc2)c(N)c1-c1ccccc1` the value was “inactive”; for `CC(=O)NC(C)c1nc2ccccc2n1Cc1ccccc1F` (configuration not stated), “inactive”; for `CC(=O)c1cc(NC(=O)c2ccccc2)c(=O)oc1/C=C/N(C)C`, -5.52 (active).
For `CC(=O)c1cc(C#N)c(SCC(=O)Nc2nccs2)nc1C` the value was “inactive”; for `O=C(CN1C(=O)CSC1=O)N1CCCC(Nc2ccc(F)cc2)C1` (configuration not stated), “inactive”; for `C=CCOc1ccc(/C=C/C(=O)OCC(=O)NC2CCCCCC2)cc1`, “inactive”.
To `COc1ccc(Cc2nnc(SCC(=O)N(c3ccccc3)C(C)C)n(N)c2=O)cc1` belongs “inactive”.
As for `Cn1nnnc1SCC(=O)N1CCN(C(c2ccccc2)c2ccccc2)CC1`, the B-score entry was “inactive”.
To `O=C(CN1C(=O)S/C(=C\c2ccccc2F)C1=O)NCCCn1ccnc1` belongs “inactive”.
To `CC(C)(C)n1nnnc1C(c1ccc2ncccc2c1)N1CCSCC1` (configuration not stated) belongs -11.5 (active).

The record behind these values is PubChem BioAssay AID2553 (Johns Hopkins Ion Channel Center, 2010).
